Measurements reported in PubChem BioAssay (EPA / NIEHS).
The source made the active and inactive calls. How the source made its calls: active means hit-call score of the fitted dose curve at least 0.9, where 1 is the maximum; inactive means score below 0.9.

Assay: ATG_FoxO_CIS: Attagene CIS-FACTORIAL HepG2 Assay for human Forkhead box O (FoxO) (AID 2282943)
Details: HepG2 Attagene cis-reporter, FoxO element, mRNA; actives raise or lower the signal
Method: ATG_CIS is a cell-based, multiplexed-readout assay that uses HepG2, a human liver cell line, with measurements taken at 24 hours after chemical dosing in a 24-well plate.ATG_FoxO_CIS is one of 52 assay component(s) measured or calculated from the ATG_CIS assay. It is designed to make measurements of mRNA induction, a form of inducible reporter, as detected with fluorescence intensity signals by Reverse transcription polymerase chain reaction (RT-PCR) and Capillary electrophoresis technology.Data from the assay component ATG_FoxO_CIS was analyzed into 1 assay endpoint. This assay endpoint, ATG_FoxO_CIS, was analyzed with bidirectional fitting relative to DMSO as the negative control and baseline of activity. Using a type of inducible reporter, measures of mRNA for gain or loss-of-signal activity can be used to understand the reporter gene at the transcription factor-level as they relate to the gene FOXO1 and FOXO3. Furthermore, this assay endpoint can be referred to as a primary readout, because this assay has produced multiple assay endpoints where this one serves a reporter gene function. To generalize the intended target to other relatable targets, this assay endpoint is annotated to the dna binding intended target family, where the subfamily is forkhead box protein.
Human liver HepG2 cells are transiently transfected with multiple reporter transcription units (MRTUs) in 6-well plates using FuGene 6 reagent (Roche; 3 ml FuGene/1 mg DNA). The MRTU constructs are regulated by a cis-regulating element (promoter). […] A major difference between the CIS and TRANS system is that in CIS activities of endogenous TFs are measured, whereas the TRANS assay evaluates changes in activities of exogenous, chimeric NR-Gal4 proteins. […] At the end of 24 hour incubation, total RNA was isolated using TriZol reagent (Invitrogen). The isolated RNA is then reverse-transcribed using oligo(dT) primer and Mo-MLV reverse transcriptase (Invitrogen) with DNAse I (Ambion) treatment for 30 min. The one-tenth of the produced cDNA was amplified by PCR using Taq DNA polymerase (Invitrogen) and two reporter sequence-specific primers. The PCR products were fluorescently labeled by primer extension with 6-arboxyfluorescein (6-FAM) 5'-labeled reporter sequence-specific primer (2 min at 95 C, 20 s at 68 C and 10 min at 72 C) and these products were digested with 5U of HpaI (New England Biolabs) for 2h at 37 C. The fragments were purified using Qiaquick PCR columns (Qiagen), analyzed on an ABI 3130xL genetic analyzer (Applied Biosystems) with peak positions identified by using a set of X-rhodamine (ROX)-labeled MapMarker1000 molecular weight standards (BioVentures). The raw capillary electrophoresis data was processed using Attagraph software (Attagene).

Row | SMILES | outcome | AC50
1 | C=C(C)C1CCC(C)CC1O (stereo not given) | inactive | –
2 | NC(=O)c1ccccc1Cl | inactive | –
3 | CCCCCCCCCCC(CO)CCCCCCCC (stereo not given) | inactive | –
4 | N#Cc1ccccc1 | inactive | –
5 | CCCCCCCCCC=O | inactive | –
6 | C=C[C@@H](C)CCC=C(C)C | inactive | –
7 | O=C(Nc1ccccc1)c1cc([N+](=O)[O-])ccc1Cl | inactive | –
8 | O=C(O)CCSCCC(=O)O | inactive | –
9 | CCCCCCCCCOC(C)=O | inactive | –
10 | Clc1ccc2c(c1)C(N1CCNCC1)=Nc1ccccc1O2 | inactive | –
11 | CCC/C=C/C=O | inactive | –
12 | Cc1ncc([N+](=O)[O-])n1C | inactive | –
13 | Cc1ccc(C=O)s1 | inactive | –
14 | CN1Cc2c(N)cccc2C(c2ccccc2)C1 (stereo not given) | inactive | –
15 | C=C(C)C(=O)O[C@H]1C[C@@H]2CC[C@@]1(C)C2(C)C | inactive | –
16 | CC[C@]12CCCN3CCc4c(n(c5ccccc45)[C@@](O)(C(=O)OC)C1)[C@@H]32 | inactive | –
17 | CC(C=O)Cc1ccc(C(C)C)cc1 (stereo not given) | inactive | –
18 | Nc1ccc(S(=O)(=O)O)c(N)c1 | inactive | –
19 | CCCCCNCCCCC | inactive | –
20 | COc1nc(C)nc(N)n1 | inactive | –

Row | SMILES | outcome | AC50
21 | CCCCN | inactive | –
22 | O=C1OC2(c3cc(Br)c(O)c(Br)c3Oc3c2cc(Br)c(O)c3Br)c2c(Cl)c(Cl)c(Cl)c(Cl)c21 | inactive | –
23 | OCc1cccnc1 | inactive | –
24 | CN(C)CCOCCN(C)C | inactive | –
25 | CC1(C)[C@H](C(=O)OCc2cccc(Oc3ccccc3)c2)[C@@H]1C=C(Cl)Cl | inactive | –
26 | CC1CCC(C(C)CS)CC1S (stereo not given) | inactive | –
27 | O=C1CCCCCCCCCCCCCCO1 | inactive | –
28 | Cc1ccc(O)c(C(C)(C)C)c1 | inactive | –
29 | O=C(O)CCCCCCCCCCC(=O)O | inactive | –
30 | Cc1ccc(Nc2ccc(O)c3c2C(=O)c2ccccc2C3=O)cc1 | inactive | –
31 | CCCC[n+]1ccccc1 | inactive | –
32 | Cc1ccc2ccccc2n1 | inactive | –
33 | C[Si](O[Si](C)(C)C)O[Si](C)(C)C | inactive | –
34 | C#C[C@]1(O)CC[C@H]2[C@@H]3CCC4=Cc5oncc5C[C@]4(C)[C@H]3CC[C@@]21C | – | 60.4 µM (active)
35 | O=C(O)c1ccc(C(=O)O)cc1 | inactive | –
36 | O=C(O)CCCCC1CCSS1 (stereo not given) | inactive | –
37 | CC(C)C[C@H]1C(=O)N2CCC[C@H]2[C@]2(O)O[C@](NC(=O)[C@@H]3C=C4c5cccc6[nH]c(Br)c(c56)C[C@H]4N(C)C3)(C(C)C)C(=O)N12 | inactive | –
38 | O=C(O)c1cccc([N+](=O)[O-])c1 | inactive | –
39 | Nc1cccc(S(=O)(=O)c2cccc(N)c2)c1 | inactive | –
40 | CCCCCCCCCCN | inactive | –
